Assay results as given in PubChem BioAssay AID686954 (Sanford-Burnham Center for Chemical Genomics, 2013).
In all, about 30,000 compounds went through this assay and about 240 (0.8%) were called active.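 The calls were made as follows: active = at 10 µM dose, at least 30% inhibition, measured as corrected fluorescence normalized to stimulator and neutral control wells; inactive = the rest.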 This excerpt belongs to a sample that is enriched for actives. Peptide text beside a SMILES is read from it. * marks the point of attachment. Bz = O=C(c1ccccc1)*

Each compound was assayed against Protein artemis (Homo sapiens) (UniProt Q96SD1) (assay: Artemis endonuclease inhibitors, primary screen, biochemical, fluorescence intensity, FAM/BHQ-1 hairpin substrate (AID 686954)). Settings: recombinant Artemis, quenched FAM hairpin cleavage fluorescence; at 10 µM; hits give high values.
Protein artemis (Homo sapiens), sequence (Q96SD1 whole entry, looked up): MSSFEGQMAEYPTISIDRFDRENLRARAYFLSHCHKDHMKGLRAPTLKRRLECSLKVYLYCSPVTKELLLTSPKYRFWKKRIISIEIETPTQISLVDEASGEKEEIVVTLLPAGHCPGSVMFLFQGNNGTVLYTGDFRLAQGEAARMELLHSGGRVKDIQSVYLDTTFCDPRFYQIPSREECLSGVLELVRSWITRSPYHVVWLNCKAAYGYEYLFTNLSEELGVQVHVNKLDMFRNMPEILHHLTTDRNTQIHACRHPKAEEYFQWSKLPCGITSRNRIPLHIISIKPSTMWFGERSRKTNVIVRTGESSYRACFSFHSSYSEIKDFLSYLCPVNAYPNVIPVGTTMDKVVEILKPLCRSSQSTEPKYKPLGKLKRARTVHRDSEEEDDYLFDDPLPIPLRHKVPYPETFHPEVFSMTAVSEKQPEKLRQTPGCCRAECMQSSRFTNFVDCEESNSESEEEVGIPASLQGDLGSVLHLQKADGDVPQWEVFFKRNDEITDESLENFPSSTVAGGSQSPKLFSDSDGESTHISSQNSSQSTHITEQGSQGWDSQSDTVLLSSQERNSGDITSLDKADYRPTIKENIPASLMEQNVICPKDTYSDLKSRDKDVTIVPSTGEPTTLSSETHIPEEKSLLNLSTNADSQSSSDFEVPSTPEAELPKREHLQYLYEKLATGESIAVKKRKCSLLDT

Compound	inhibition
N#CCCn1cnc2ccccc21	0.47% (inactive)
C=CCNc1cnn(-c2ccc(C)cc2)c(=O)c1Cl	3.95% (inactive)
CC(C)NC(=O)CSc1ccccc1C(=O)NCc1ccc2c(c1)OCO2	-4.49% (inactive)
O=C(c1ccccc1Oc1ccccc1)N1CCN(c2ccc(F)cc2)CC1	10.1% (inactive)
NC(=O)c1ccccc1NC(=O)c1ccccc1F	3.21% (inactive)
CCOC(=O)Nc1sc(C(=O)N(C)C)c(C)c1C(=O)OCC	7.1% (inactive)
Cc1ccc(Cn2c(NC(=O)c3ccco3)nc3ccccc32)cc1	0.73% (inactive)
Cc1ccc(OCC(=O)N/N=C/c2ccncc2)cc1	-5.31% (inactive)
N#C/C(=C(/O)COc1cccc2ccccc12)c1nc2ccccc2[nH]1	-3.72% (inactive)
Cc1ccc(-n2c(C)cc(/C=N/Nc3ccc([N+](=O)[O-])cn3)c2C)c(C)c1	14.4% (inactive)
O=C1Nc2ccc(Br)cc2/C1=N/N=C/C1=C(N2CCOCC2)C(=C\c2ccccc2)/CC1	30.1% (active)
CC(C)(CSc1nncn1/N=C/c1ccco1)NS(=O)(=O)c1ccc(Cl)cc1	-7.17% (inactive)
CC1(C)Cc2ccccc2-c2nnc(-c3cccc(O)c3)n21	-6.85% (inactive)
COCCNCCOCCOc1cccc(OC)c1	-0.71% (inactive)
CCOc1ccc(-c2c(C)n([O-])c3c([n+]2=O)CCCC3)cc1	-6.29% (inactive)
Cc1sc(NC(=O)C2C3CCC(O3)C2C(=O)O)c(C(=O)OC(C)C)c1-c1ccc(Cl)cc1 (configuration not stated)	34% (active)
O=C(CN(Cc1ccccc1)C(=O)c1ccc2c(c1)OCCO2)NCc1ccc2c(c1)OCO2	-2.04% (inactive)
c1ccc(Nc2nc(-c3ccncc3)cs2)nc1	-4.36% (inactive)
NC(=O)C1CCN(C(=O)c2ccc(C(F)(F)F)cc2)CC1	-5.95% (inactive)
CC(=O)Cc1nsc(NC(=O)c2ccc(COc3ccc(C)cc3)o2)n1	-5.26% (inactive)
O=C(Cn1cncn1)N/N=C/c1c2ccccc2cc2ccccc12	-6.23% (inactive)
Cc1cc(C)n(-c2nc(SCC(=O)N3CCCC3)c3c4c(sc3n2)CCCC4)n1	40.1% (active)
O=c1c2ccccc2nc2n1C(CSc1ccc(F)cc1)CN2 (configuration not stated)	-16.9% (inactive)
COc1ccc(-c2noc(-c3ccc(C)cc3)n2)cc1	0.23% (inactive)
CC(C)OC(=O)CN1C(=O)c2ccccc2C1=O	-7.81% (inactive)

Compound	inhibition
O=C(Nc1ccc2c(c1)CCC2)c1cccc(S(=O)(=O)N2CCN(c3ccc(F)cc3)CC2)c1	2.72% (inactive)
CCc1ccc(/C=N/NC(=O)c2ccc(OC3CCCC3)cc2)s1	14.9% (inactive)
CC1CN(c2nc(-c3ccccc3)nnc2-c2ccccc2)CC(C)O1 (configuration not stated)	3.23% (inactive)
COc1ccc(-c2nc3ccccc3n2CCC(C)C)cc1OC	7.4% (inactive)
Cc1ccc(SCC(=O)Nc2ncc(C)s2)cc1	3.54% (inactive)
Cc1ccc(Cn2c(C)nc3c(c2=O)c2nc4ccccc4nc2n3Cc2ccco2)cc1	40.3% (active)
CN1/C(=c2/s/c(=C3/C(=O)N(c4ccccc4)NC3=Nc3ccccc3)n(C)c2=O)C(C)(C)c2ccccc21	15.8% (inactive)
CSc1ccc(C#N)cc1NC(=O)c1cccc(Cl)c1	-11% (inactive)
O=C(/C=N/O)Nc1ccccc1	16.8% (inactive)
Cc1ccc(N2CCN(C3=NC(=O)/C(=C\c4cccs4)S3)CC2)cc1	30.4% (active)
Cc1nn2c3ccccc3nc2n(C)c1=O	0.11% (inactive)
Cc1ccc(/C=N/NC(=O)c2sccc2OCc2ccc(F)cc2)cc1	22.2% (inactive)
CC(=O)Oc1ccc(C)cc1N1C(=O)c2ccc(C(=O)O)cc2C1=O	0.06% (inactive)
COc1ccccc1NC(=O)CSc1nnc(C)n1CC1CCCO1 (configuration not stated)	2.59% (inactive)
CC(C)(O)C(=O)NN(C(=O)c1ccccc1)c1cccc(Br)c1	-17.1% (inactive)
COc1ccc(C(=O)Oc2cc(/C=N/NS(=O)(=O)c3ccc(C)cc3)ccc2OC)cc1	4.47% (inactive)
COc1ccc(-c2nn(-c3ccccc3)cc2C(=O)Nc2nccs2)cc1OC	27.5% (inactive)
COc1ccc(CC(=O)Nc2nc3n(n2)C(c2ccccc2)CC(=O)N3)cc1OC (configuration not stated)	-12.5% (inactive)
Cc1cc(N=CC2=C(O)CCCC2=O)no1	-4.13% (inactive)
CCOC(=O)C(=CNc1cccc(C)n1)C(=O)OCC	-3.58% (inactive)
Cn1c(=O)c2c(n(Cc3ccccc3)c1=O)NC(=O)C2CC(=O)N1CCc2ccccc2C1 (configuration not stated)	6.23% (inactive)
O=C(NCC1CCCO1)c1ccc2ccccc2n1 (configuration not stated)	1.24% (inactive)
COc1cccc(CNc2nc3nc4c(c(=O)n3[nH]2)CCC4)c1	-6.09% (inactive)
Cc1ccc2[nH]c3c(=O)n(Cc4ccccn4)cnc3c2c1	3.97% (inactive)
Cc1nnc(SCC(=O)NCCOc2ccc(Cl)cc2)n1-c1ccccc1	-3.78% (inactive)

Compound	inhibition
COc1ccc(CN2CCn3ncc(C(=O)Nc4ccc(Cl)cc4Cl)c3C2=O)cc1	-5.33% (inactive)
CC(C)NC(=O)C(=O)NCCCOC(C)C	-3.28% (inactive)
O=C(NC(Cc1ccccc1)C(=O)N1CCCC1C(=O)O)c1ccccc1 (stereo not drawn) (Bz-Phe-Pro-OH; configuration not given here)	3.37% (inactive)
S=C(NCCC1=CCCCC1)Nc1ccccc1	3.85% (inactive)
COc1ccc(/C=C2/S/C(=N/N=C3\CC4CCC3(C)C4(C)C)NC2=O)cc1 (configuration not stated)	7.63% (inactive)
COc1ccc(-n2nnnc2SCc2nc(N)nc(N3CCOCC3)n2)cc1	-0.42% (inactive)
CCCC(C)n1[nH]c(=O)c2c(C)cc(C)nc21 (configuration not stated)	0.53% (inactive)
COc1ccc(/C(O)=C2/C(=O)C(=O)N(c3nc(C)c(C)s3)C2c2ccco2)cc1 (configuration not stated)	8.17% (inactive)
O=c1c2ccccc2c(-c2ccc(F)cc2)nn1-c1ccc(C(F)(F)F)cc1	5.92% (inactive)
CC(=O)c1sc(NC(=O)c2cccc3ccccc23)nc1C	5.24% (inactive)
O=C(/C=C/c1ccccc1)c1ccoc1	-1.46% (inactive)
CN1CCN(S(=O)(=O)c2ccc(N3CCN(S(=O)(=O)c4cccs4)CC3)nc2)CC1	-9.36% (inactive)
Fc1ccc(Br)cc1/C=N/n1cnnc1	-9.95% (inactive)
CCOC(=O)c1nc(Nc2ccc(C(=O)OC)cc2)c2ccccc2n1	-0.44% (inactive)
Cc1ccsc1/C=C1\SC(N2CCOCC2)=NC1=O	-5.58% (inactive)
COc1ccc(C2C(C(C)=O)=C(O)C(=O)N2c2nccs2)cc1 (configuration not stated)	-6.55% (inactive)
CCOc1cc(C(=S)N2CCOCC2)ccc1O	44.1% (active)
CCN(CC)Cc1cc(C(C)=O)ccc1O	-4.35% (inactive)
O=C(Cn1c(-c2cscn2)nc2ccccc21)Nc1ccc(Cl)cc1	6.18% (inactive)
Cc1c(C(=O)NCc2ccccc2)cnn1-c1ccccc1	0.06% (inactive)
CC1CCc2c(c3ccccc3[nH]c2=O)O1 (configuration not stated)	13.8% (inactive)
O=C(Nc1ccc(-n2ccnc2P(=O)(O)c2ccccc2)cc1)c1ccccc1Br	4.42% (inactive)
O=C1CC(C(F)(F)C(F)(F)C(F)(F)C(F)(F)F)=Nc2ccccc2N1	-10.2% (inactive)
COc1ccc(Cc2nnnn2CC(=O)O)cc1	3.92% (inactive)
C=CCn1c(SCC(=O)c2c(N)n(C)c(=O)n(C)c2=O)nc2sc(CC)cc2c1=O	9.01% (inactive)

Compound	inhibition
CCSc1nnc(NC(=O)Cc2ccccc2OC)s1	2.36% (inactive)
COCCNc1nc(-n2nc(C)cc2C)nc2sc3c(c12)CCCC3	52.7% (active)
CCOC(=O)c1cc(C#N)c(N2CCCCC2)nc1-c1ccccc1	1.24% (inactive)
Cc1c(Cl)c([N+](=O)[O-])nn1Cc1ccc(C(=O)N/N=C\c2cc(Cl)ccc2O)o1	31% (active)
COc1ccc(C(=O)N2CC3(C)CC2CC(C)(C)C3)cc1OC (configuration not stated)	-3.98% (inactive)
Cc1ccc(OCCCC(=O)N2CCOCC2)c(C)c1	-3.31% (inactive)
C[C@H](NC(=O)NCCc1ccccc1)C(=O)O	-9.76% (inactive)
CCC1(C)Cc2c(sc3nc(SC)nc(N)c23)CO1 (configuration not stated)	-3.48% (inactive)
Cc1ccc(/C=N\n2c(-c3ccccc3)n[nH]c2=S)s1	4.19% (inactive)
CCCCNC(=O)CSc1nc2ccc(NC(=O)CSc3nnc(COc4ccccc4C)n3C)cc2s1	1.88% (inactive)
O=C(CSc1nnc(-c2ccco2)n1-c1ccccc1)NCCc1ccccc1	5.03% (inactive)
COCCCn1c(SCC(=O)Nc2ccccc2)nnc1-c1ccncc1	-5.35% (inactive)
Cc1ccc(C(=O)OC2=CC(=O)CC(C)(C)C2)cc1	-0.31% (inactive)
Cc1cc2c(cc1C)N(C(=O)CN1C(=O)c3ccccc3C1=O)C(C)(C)c1ssc(=S)c1-2	2.13% (inactive)
CCN1CCN(C(=O)/C=C\C(=O)O)CC1	0.01% (inactive)
CC1CCN(CC(=O)c2c[nH]c3ccccc23)CC1	-3.18% (inactive)
Cc1ccc(NC(=S)NC2CCCC2)cc1	1.01% (inactive)
COc1cccc(-c2cc(C(=O)N/N=C/c3ccc(OC)c(COC(C)=O)c3)c3ccccc3n2)c1	9.16% (inactive)
COc1cc(C(=S)N2CCOCC2)cc(OC)c1OC(=O)c1cc([N+](=O)[O-])cc([N+](=O)[O-])c1	5.88% (inactive)
COc1ccc(CCN2C(=O)C3CC=C(C)CC3C2=O)cc1OC (configuration not stated)	-6.71% (inactive)
O=C1OC(c2ccc(Cl)cc2)=N/C1=C\c1cccnc1	-6.03% (inactive)
Cc1ccccc1NC(=S)Nc1cccc([N+](=O)[O-])c1	2.56% (inactive)
